PubChem BioAssay AID2283131 (EPA ToxCast)
Inconclusive results are not listed. Calls of active or inactive are those of the source. The calls were made as follows: active = hit-call score of the fitted dose curve at least 0.9, where 1 is the maximum; inconclusive = response in the unintended direction; inactive = score below 0.9.

These compounds were tested against human Bruton's Tyrosine Kinase (BTK), BTK (gene 695) (UniProt Q06187) (assay: NVS_ENZ_hBTK: NovaScreen (NVS) Enzymatic Assay for human Bruton's Tyrosine Kinase (BTK)).
Chain of human Bruton's Tyrosine Kinase (BTK), BTK (gene 695) (Q06187 whole entry, looked up): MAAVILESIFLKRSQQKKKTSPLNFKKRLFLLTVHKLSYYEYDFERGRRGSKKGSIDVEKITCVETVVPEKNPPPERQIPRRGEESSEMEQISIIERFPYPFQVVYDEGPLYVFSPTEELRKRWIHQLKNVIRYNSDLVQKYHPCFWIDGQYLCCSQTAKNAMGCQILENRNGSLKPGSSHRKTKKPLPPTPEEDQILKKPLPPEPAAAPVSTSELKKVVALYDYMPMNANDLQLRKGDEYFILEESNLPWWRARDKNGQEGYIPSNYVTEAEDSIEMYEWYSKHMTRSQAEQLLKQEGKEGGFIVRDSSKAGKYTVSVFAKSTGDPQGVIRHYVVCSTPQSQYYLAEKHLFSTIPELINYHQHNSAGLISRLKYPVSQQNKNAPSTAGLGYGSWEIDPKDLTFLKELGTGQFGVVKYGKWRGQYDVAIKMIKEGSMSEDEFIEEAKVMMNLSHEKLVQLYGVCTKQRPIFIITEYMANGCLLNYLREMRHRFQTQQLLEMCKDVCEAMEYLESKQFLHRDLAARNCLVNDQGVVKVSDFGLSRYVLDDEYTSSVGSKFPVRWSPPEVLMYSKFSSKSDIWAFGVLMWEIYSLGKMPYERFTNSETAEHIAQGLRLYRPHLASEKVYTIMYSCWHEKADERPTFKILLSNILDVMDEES
Protocol: NVS_ENZ_hBTK is a biochemical, single-readout assay that uses extracted gene-proteins in a cell-free assay. Measurements were taken 1 hour after chemical dosing in a 96-well plate.NVS_ENZ_hBTK is one of one assay component(s) measured or calculated from the NVS_ENZ_hBTK assay. It is designed to make measurements of enzyme activity, a form of enzyme reporter, as detected with fluorescence intensity signals by Fluorescence and electrophoretic mobility shift technology.Data from the assay component NVS_ENZ_hBTK was analyzed into 1 assay endpoint. This assay endpoint, NVS_ENZ_hBTK, was analyzed in the positive analysis fitting direction relative to DMSO as the negative control and baseline of activity. Using a type of enzyme reporter, loss-of-signal activity can be used to understand changes in the enzymatic activity as they relate to the gene BTK. Furthermore, this assay endpoint can be referred to as a primary readout, because this assay has produced multiple assay endpoints where this one serves a enzymatic activity function. To generalize the intended target to other relatable targets, this assay endpoint is annotated to the kinase intended target family, where the subfamily is non-receptor tyrosine kinase.
Binding assays used specific radioligands (tritiated, iodinated) with non-radioactive competitive displacement ligands in agonist or antagonist protocols (as indicated) and various reference compounds and inhibitors to titrate specific binding to receptors and transporters. Most enzyme assays (CYPs, kinases, phosphatases, proteases, HDACs) used recombinant protein and specific substrates (fluorescence mostly, some colorimetric and radioactive) and inhibitors, followed by a biochemical separation of substrate and product. All assays for the biochemical HTS were initially run in duplicate at a single concentration (10 uM for CYP450 assays and 25 uM for all others). […] Each assay was run with positive and negative controls, and concurrent controls on every plate. The follow-up (secondary) screen tested active chemical-pairs in concentration series, as well as a few additional assays not tested in the primary screen, some selected negative inactives, and several cases re-run in the concentration series for confirmatory purposes.

Row | SMILES | outcome | AC50
1 | S=C1NCCN1 | inactive | 
2 | Fc1ccc(Oc2ccnc3cc(Cl)cc(Cl)c23)cc1 | inactive | 
3 | CNC(=O)Oc1cccc2c1OC(C)(C)O2 | inactive | 
4 | O=S(=O)(O)C(F)(F)C(F)(F)C(F)(F)C(F)(F)C(F)(F)C(F)(F)C(F)(F)C(F)(F)F |  | 17.4 µM (active)
5 | O=[N+]([O-])/N=C1\NCCN1Cc1ccc(Cl)nc1 | inactive | 
6 | N#Cc1c(Cl)c(Cl)c(Cl)c(C#N)c1Cl | inactive | 
7 | O=C(O)C(F)(F)C(F)(F)C(F)(F)C(F)(F)C(F)(F)C(F)(F)C(F)(F)F | inactive | 
8 | Cc1ccccc1CO[C@@H]1C[C@@]2(C(C)C)CC[C@]1(C)O2 | inactive | 
9 | CCCOc1nn(C(=O)NS(=O)(=O)c2ccccc2C(=O)OC)c(=O)n1C | inactive | 
